Hits are enriched below; roughly 3.9% of the tested compounds scored in any of these assays.
HSF1 activator = HSF-1 activators, primary screen, NIH3T3-HGL cells, MG132 stress, luminescence, single point | actives 1.7% (n = 300,000) | AID 504408, 2011 | NIH3T3-HGL HSF-1 luciferase reporter, 8 h; 100% = twice DMSO control signal | activation, % at 9 µM;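 active = mean replicate activation of at least 50% with a set share of replicates each reaching 50%; inconclusive = only one of those two conditions met; inactive = mean below 50% and too few replicates reaching it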
esBAF inh = Bmi1 luciferase reporter increase in mESCs, primary screen, esBAF inhibitor project, mouse ES cells, Bmi1 luciferase knock-in, single point. 24 h; 100% = twice the neutral-well signal. reporter increase, % at 12.5 µM. actives 2% (n = 350,000). AID 602393, 2012; in the data active = activation above about 40%; inconclusive = no clear call, values can overlap the other calls;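 note: a rise in the Bmi1 reporter signal indicates esBAF inhibition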
Wnt act = Wnt/beta-catenin pathway activators, primary screen, cell-based, plate reader, single point | Wnt/beta-catenin reporter cell assay, activator | activation, % at 9.35 µM | actives 1.2% (n = 300,000) | AID 743398, 2014; in the data active = activation above about 30%, passing the limit was not always enough; inconclusive = no clear call, values can overlap the other calls
MITF TRPM1 HTS = activators of MITF-driven TRPM1 promoter reporter, primary screen, cell-based, SK-MEL-5, luciferase, single point | activation, % at 12.5 µM | actives 0.75% (n = 300,000) | SK-MEL-5 TRPM1-promoter luciferase, 24 h; % of positive control, neutral wells = 0;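 active = mean activation of at least 80% with every replicate also reaching 80%; inconclusive = mean reaches 80% but some replicate falls short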
HSF1 inh = HSF1 inhibitors in luciferase reporter cells, primary screen, cell-based, NIH3T3, luminescence | activity change, negative = inhibition, % at 7.5 µM (by protocol) | actives 0.77% (n = 300,000) | NIH3T3-HGL HSE-luciferase, MG132-induced, luminescence 8 h; hits give low values | AID 2098, 2009;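 active = more than half of replicate wells show activity change below -50%, luminescence cut by over half; inconclusive = some wells, but at most half, below -50%; inactive = no replicate well below -50%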;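 note: luciferase reports HSF-1 transcriptional activity via heat shock element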
Large screens that a line does not name were inactive.

COc1ccc(-c2cc(C(F)(F)F)nc(S(=O)(=O)CCCC(=O)Nc3cc(C)on3)n2)cc1OC	HSF1 activator 223 (no result: esBAF inh)
COc1ccc(OCC(=O)Nc2ccc3c(c2)nc(CCN2CCC(C)CC2)n3C)cc1	none (no result: esBAF inh)
C[C@H]1CN([C@@H](C)CO)C(=O)CCCn2cc(nn2)CO[C@H]1CN(C)C(=O)Nc1ccc(N2CCN(C)CC2)cc1	none (no result: HSF1 activator, Wnt act, MITF TRPM1 HTS, HSF1 inh)
COc1ccccc1OCc1cc(C(=O)N(C)CCC2CCCCO2)no1 (centres undefined)	esBAF inh 76.3
O=C(c1ccc(Cl)cc1Cl)N1CCc2ccccc21	none
CCOc1ccc(NC(=S)NC(=O)c2ccco2)cc1	HSF1 activator 52, esBAF inh inconclusive, MITF TRPM1 HTS 89
COc1cc(COCC(O)CN2CCN(CCN3C(=O)c4cccc5cccc(c45)C3=O)CC2)cc(OC)c1OC (centres undefined)	HSF1 activator 115 (no result: esBAF inh)
COc1cc(C(=O)Nc2ccc(Cl)c(C(F)(F)F)c2)cc(OC)c1OC	none
COc1ccc(NC(=O)N(C)C[C@H]2OCCCC[C@H](C)Oc3ccc(NS(=O)(=O)c4cccs4)cc3C(=O)N([C@H](C)CO)C[C@@H]2C)cc1	none (no result: HSF1 activator, Wnt act, MITF TRPM1 HTS, HSF1 inh)
CC(=O)c1cccc(NC(=O)c2ccc(-c3ccccc3[N+](=O)[O-])o2)c1	esBAF inh 103, Wnt act 109
CC(C)C(=O)N1CCN(c2ccccc2NC(=O)c2ccc([N+](=O)[O-])o2)CC1	HSF1 activator 80
CCOC(=O)c1ccc(NC(=O)c2nn(C)cc2Br)cc1	esBAF inh 51, MITF TRPM1 HTS 83
O=c1c2ccccc2cnn1-c1ccc2ccccc2c1	HSF1 activator 62 (no result: Wnt act)
CC(C)(C)c1ccc(CCC2OCC(C[N+]3(C)CCOCC3)O2)cc1 (centres undefined)	Wnt act 31 (no result: esBAF inh, MITF TRPM1 HTS)
Cc1cc(C(=O)NCCc2ccccc2)ccc1[N+](=O)[O-]	MITF TRPM1 HTS 92.4
CCOc1ccc(/C=N/NC(=O)Nc2ccccc2)cc1	MITF TRPM1 HTS 122 (no result: esBAF inh)
Cc1ccc(C(=O)NCCC(=O)N2CCOCC2)cc1	Wnt act 37 (no result: esBAF inh)
Cc1nc([N+](=O)[O-])c(SCC(N)=O)n1Cc1ccccc1	none (no result: esBAF inh)
Nc1c(-c2ccccc2)cnn1-c1cccc([N+](=O)[O-])c1	esBAF inh inconclusive, Wnt act inconclusive
O=C(CCCc1cccs1)Nc1nc2c(s1)CCCC2	esBAF inh 53 (no result: Wnt act, MITF TRPM1 HTS)
CC(C)c1ccc(NC(=O)c2ccccc2NC(=O)C2CCCCC2C(=O)O)cc1 (centres undefined)	esBAF inh 64, Wnt act 35
O=C(C[C@H]1C[C@H]2c3cc(NS(=O)(=O)c4ccc(F)cc4)ccc3O[C@H]2[C@@H](CO)O1)N1CCCCC1	none (no result: HSF1 activator, Wnt act, MITF TRPM1 HTS, HSF1 inh)
COc1cc(NC(=O)c2ccc(C)cc2)c(OC)cc1NC(=O)CN1CCOCC1	HSF1 activator 60.3 (no result: Wnt act)
CO[C@H]1CN(C)C(=O)c2cc(NS(=O)(=O)c3ccc(C)cc3)ccc2OC[C@H](C)N(C)C[C@H]1C	none (no result: HSF1 activator, Wnt act, MITF TRPM1 HTS, HSF1 inh)
CCCc1cc(=O)oc2cc(OCC(=O)N3C[C@H]4C[C@@H](C3)c3cccc(=O)n3C4)c(Cl)cc12	HSF1 activator 57
O=c1/c(=C\c2cccnc2)sc2nc3ccccc3n12	esBAF inh 66
COc1ccc(NC(=O)NC(=O)c2ccccc2)cc1	Wnt act 52 (no result: MITF TRPM1 HTS)
C[C@@H]1CN([C@@H](C)CO)C(=O)c2cc(NC(=O)Cc3ccccc3)ccc2O[C@@H]1CN(C)S(=O)(=O)c1cccs1	none (no result: HSF1 activator, Wnt act, MITF TRPM1 HTS, HSF1 inh)
Cc1ccc2c(COC(=O)CNC(=O)c3ccccc3)cc(=O)oc2c1	none (no result: esBAF inh)
OCc1cn(-c2ccccc2)nc1-c1ccc(-c2nn(-c3ccccc3)cc2CO)cc1	none
O=C(Nc1ccn(Cc2ccccc2F)n1)c1ccc(COc2ccccc2Cl)cc1	none (no result: Wnt act)
O=C(C[C@@H]1C=C[C@@H](NC(=O)C2CCC2)[C@@H](CO)O1)NCC1CC1	none (no result: HSF1 activator, Wnt act, MITF TRPM1 HTS, HSF1 inh)
COc1ccc(-n2nc(C(=O)NCC(=O)N3CCN(c4ccccc4OC)CC3)c3ccccc3c2=O)cc1OC	none
Cc1ccc(OCC(=O)Nc2ccc3c(c2)C(=O)N(CCC(=O)O)C3=O)cc1	none (no result: esBAF inh)
Clc1ccc(-c2cc(-c3ccccc3)on2)cc1	Wnt act 54, MITF TRPM1 HTS inconclusive (no result: HSF1 activator, HSF1 inh)
Cc1cc(NC(=O)c2ccc(Cl)cc2)no1	MITF TRPM1 HTS 106.1
O/N=C/c1ccccc1OCc1ccccc1F	none
O=S(=O)(Cc1ccccc1)NCC[C@H]1CC[C@H](NS(=O)(=O)c2ccc(F)cc2)[C@@H](CO)O1	none (no result: HSF1 activator, Wnt act, MITF TRPM1 HTS, HSF1 inh)
O=C(C[C@H]1CC[C@@H]2[C@H](COC[C@H](O)CN2C(=O)c2ccccc2F)O1)NCc1ccccc1	none (no result: HSF1 activator, Wnt act, MITF TRPM1 HTS, HSF1 inh)
COc1ccc(C(=O)O/N=C(\N)c2ccc(OC)c(OC)c2)c(OC)c1	esBAF inh 56 (no result: Wnt act)
OCCNCc1c(OCc2ccc(Cl)cc2)ccc2ccccc12	HSF1 activator 62
Cc1ccc(N2NC(C)(c3cccs3)NC2=S)cc1 (centres undefined)	MITF TRPM1 HTS 92 (no result: esBAF inh)
Cc1ccc(OCC(=O)Nc2ccc3c(c2)nc(CCN2CCOCC2)n3C)cc1	none (no result: Wnt act, MITF TRPM1 HTS)
CCc1nc(SCc2ccc(Cl)cc2)n[nH]1	none (no result: esBAF inh)
CO[C@@H]1CN(C)C(=O)c2cc(NC(=O)Nc3ccc(Cl)cc3)ccc2OC[C@H](C)N(C(=O)Nc2c(C)noc2C)C[C@H]1C	none (no result: HSF1 activator, Wnt act, MITF TRPM1 HTS, HSF1 inh)
COc1ccnc(CSC(N)=Nc2ccc(F)cc2)c1	esBAF inh 56 (no result: Wnt act)
COc1cc(C)nc(NC(=S)N(C)C(=O)c2ccccc2)n1	Wnt act 46 (no result: esBAF inh, MITF TRPM1 HTS)
COc1ccc(OCc2cc(C(=O)N(C)Cc3nnc(C)o3)no2)c(Cl)c1	esBAF inh inconclusive
O=C(CCn1c(=O)oc2ccccc21)Nc1ccccc1	HSF1 activator 101 (no result: MITF TRPM1 HTS)
CC(C)[C@H](NC(=O)c1ccco1)C(=O)NCc1ccccc1	none (no result: MITF TRPM1 HTS)
CC(C)NC(=O)N1C[C@@H]2[C@H](c3ccccc31)[C@@H](CO)N2Cc1ccccn1	none (no result: HSF1 activator, Wnt act, MITF TRPM1 HTS, HSF1 inh)

Source: PubChem
